Assay outcomes deposited in PubChem BioAssay by several laboratories.
This is a sample that favours compounds with a hit; in the whole collection about 2.2% have one here.
APP 5UTR inh: inhibitors of APP translation via 5'UTR reporter, primary screen, APP 5'UTR luciferase, SH-SY5Y cells | SH-SY5Y APP 5'UTR-luciferase reporter, luminescence | inhibition, % at 2 µM | 0.82% of 190,000 active | AID 1285, 2008;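 active = inhibition above a set limit, derived from the sample mean plus 3 SD, cut at about 45% in these data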
BaF3 parental: parental Ba/F3 cell viability inhibition, counter-screen for JAK2V617F inhibitor project, murine pro-B, CellTiter-Glo luminescence; CellTiter-Glo ATP luminescence; 1.1% of 220,000 active; inhibition, % at 5.6 µM;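 active = inhibition above a per-campaign cutoff, the mean inhibition of all tested compounds plus 3 SD, cut at about 27% in these data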
Ba/F3 V617F tox: reduced viability of JAK2V617F-dependent Ba/F3 cells, primary screen, JAK2V617F inhibitor project, cell-based, Ba/F3 EpoR-JAK2V617F, luminescence. ATP luminescence. inhibition, % at 5.6 µM. 1.1% of 220,000 active. AID 1446, 2008;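 active = inhibition above the campaign mean plus 3 SD over all tested compounds, cut at about 24% in these data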;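 also: cytokine-independent growth of Ba/F3 cells driven by EpoR plus mutant JAK2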
IEC-6 tox-1: cytotoxicity in IEC-6 intestinal epithelial cells, primary screen, cytotoxicity control for KLF5 inhibitor project, cell-based, luminescence. IEC-6 cytotoxicity, luminescence viability. inhibition, % at 5 µM. 0.78% of 290,000 active. AID 1825, 2009
aSyn 5UTR inh: MLPCN primary screen, SNCA 5' untranslated region | alpha-synuclein 5'UTR reporter, inhibitor activity | inhibition, % (tested at 7.5 µM) | 0.82% of 300,000 active | AID 1813, 2009; in the data active = inhibition above about 60%;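 also: H4 neuroglioblastoma cells stably carrying SNCA 5'UTR luciferase fusion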
KLF5 inhibitor: KLF5 expression inhibitors, primary screen, DLD-1 cells, luminescence; DLD-1 KLF5 promoter-luciferase reporter; inhibition, % at 5 µM; 0.23% of 290,000 active;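 active = inhibition above a per-plate limit of that plate's mean compound inhibition plus 3 SD, cut at about 60% in these data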;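 also: higher means less KLF5 promoter-driven luciferase light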
KLF5 confirm: KLF5 expression inhibitors, confirmation, DLD-1 cells, luminescence; 79% of 610 active; AID 1834, 2009; shares compounds with KLF5 inhibitor; inhibition, % at 4 µM; DLD-1 KLF5 promoter firefly luciferase reporter;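 active = inhibition above a set limit taken from the earlier primary screen, cut at about 63% in these data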
IEC-6 tox-2: cytotoxicity in rat IEC-6 cells, cytotoxicity control for KLF5 inhibitor project, cell-based, luminescence, triplicate; IEC-6 rat intestinal cells, viability luminescence; shares compounds with KLF5 inhibitor; 56% of 610 active; AID 1905, 2009; inhibition, % at 4 µM; in the data active = inhibition above about 23%;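 also: cells exposed to compounds for 48 hours before viability read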
IEC-6 tox confirm: cytotoxic compounds in IEC-6 epithelial cells, confirmation, cytotoxicity control, cell-based, luminescence | shares compounds with IEC-6 tox-1 | inhibition, % at 5 µM | 63% of 1,900 active | IEC-6 rat intestinal epithelial viability | AID 1907, 2009
A number is an active result; n = inactive; u = inconclusive; x = no result given. Rule as the data show it, unless noted: active = inhibition above about 22%; inactive = the rest.

SMILES	APP 5UTR inh	BaF3 parental	Ba/F3 V617F tox	IEC-6 tox-1	aSyn 5UTR inh	KLF5 inhibitor	KLF5 confirm	IEC-6 tox-2	IEC-6 tox confirm
CCOC(=O)c1c(C)[nH]c(C)c1C(=O)COC(=O)/C=C/c1ccc(OC(F)F)cc1	n	n	n	n	n	n	x	x	x
Cc1ccc(S(=O)(=O)Nc2ccc3c(c2)OCCO3)cc1	n	n	n	n	n	n	x	x	x
CCCNC1=C(N(C(C)=O)c2cccc(F)c2)C(=O)c2ccccc2C1=O	49	104	101	65	92	96	n	53	41
CCC1=Nc2cc(C(=O)NCCN3CCOCC3)ccc2Sc2ccccc21	x	x	x	n	n	n	x	x	x
CC(Oc1ccc(Cl)cc1Cl)c1nc(-c2ccc(NC(=O)c3ccncc3)cc2)no1 (stereo unspecified)	n	n	n	n	n	n	x	x	x
C/C(=N\N=C1\NC(=O)C(CC(=O)Nc2ccccc2F)S1)C1CCCCC1 (stereo unspecified)	x	x	x	n	n	n	x	x	x
Cc1cccc(N2CCN(C(=O)c3cccc(N4CCCC4=O)c3)C(C)C2)c1 (stereo unspecified)	x	x	x	63	n	64	69	36	40
CCCC1=Nc2cc(C(=O)NCCCOCC)ccc2Sc2ccccc21	96.7	91.0	93.4	97.2	66.5	80.4	86.2	71.4	73.8
COc1ccc(-c2ccnc(-c3ccc(O)cc3)n2)cc1	93	59	79	69	n	n	x	x	60
COC(=O)[C@@H]1Cc2c([nH]c3ccccc23)C(C)(C)N1C(=O)CCl	x	x	x	95	u	n	x	x	36
CCOc1ccc(N(CC(=O)Nc2ccccc2OCC)S(=O)(=O)c2c(C)noc2C)cc1	x	x	x	90	95	75	79	59	54
COc1ccc(NC(=O)C2CCC(=O)N2C(=O)OCc2ccccc2)cc1 (stereo unspecified)	x	x	x	n	n	n	x	x	x
CC(=O)Nc1ccc(S(=O)(=O)N2CCCN(c3nc(C)cc(C)c3C#N)CC2)cc1	x	x	x	n	n	n	x	x	x
CCO[C@H]1OC(C(=O)NCc2nc3ccccc3[nH]2)=C[C@@H](C2CC2)[C@@H]1CCCO	86	73	74	72	80	72	78	64	53
COc1cccc(/C=N/Nc2snc(SC)c2C#N)c1O	n	n	n	n	n	n	x	x	x
COc1ccc(-n2nnnc2-c2cccc(OC)c2)cc1	91	71	78	84	64	77	86	58	59
CC(C)(C)c1ccc(-c2noc(CCC(=O)Nc3cccnc3)n2)cc1	x	x	x	n	76.9	77.5	87.1	n	x
COc1cc(C(=O)N/N=C/C2CC=CCC2)cc(OC)c1OC (stereo unspecified)	93.0	79.3	83.0	89.8	107.5	64.3	n	n	n
Cc1cc(=O)[nH]c(N/N=C/c2cccc(Br)c2)n1	x	x	x	n	n	n	x	x	x
CCOc1ccc(NC(=O)c2cc(OC)nc3ccccc23)cc1	x	x	x	87.7	83.0	66.0	82.3	62.6	53.1
CCN(CC(=O)NCc1ccc(Cl)cc1)C(=O)c1cccc(S(=O)(=O)Nc2ccc(OC)cc2)c1	x	x	x	x	n	x	x	x	x
COc1ccc(NC(=O)/C(Cl)=C(/Cl)S(=O)Cc2ccccc2)cn1 (stereo unspecified)	x	102.3	99.2	100.4	120.9	96.3	106.6	73.0	89.8
O=C(c1ccc(Cl)cc1)C(CN1CCCCC1)c1ccccc1 (stereo unspecified)	x	x	x	22.4	n	n	x	x	n
CN(Cc1ccccc1)Cc1nc2c(c(=O)n(C)c(=O)n2C)n1CCc1ccccc1	n	n	n	n	n	n	x	x	x
